Experimental data as given in the supplement of paper PMC11732987, “Enantioselective OTUD7B fragment discovery through chemoproteomics screening and high-throughput optimisation” (Communications Chemistry, 2025).

Columns and labels:
Assay in all cases: log2 ratio of Biotin-Ahx-Ub-VS probe labelling (fragment/DMSO); higher = less target engagement (more negative = stronger competition), active = hit call of the paper (q ≤ 0.05, log2 ratio ≤ -1)
Settings in all cases: compound concentration: 200 uM; treatment time: 3 h
[1] = molecular target: USP34 (UniProt Q70CQ2)
Outline: (§1)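 Using Biotin-Ahx-Ub-VS at 0.5 µM final for 1 h, DUBs were labelled in HEK293T lysate (495 µg per sample) that had first been treated in triplicate with fragment at 200 µM or vehicle for 3 h. NeutrAvidin enrichment, LysC and trypsin digestion and diaPASEF LC-MS/MS followed. Spectronaut label-free quantities were global-median-normalised. Values are average log2 fragment/vehicle ratios by unpaired t-test, using proteins with ≥2 unique peptides.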

[2] = molecular target: T1, USP36 (UniProt Q9P275)
T1 sequence (whole entry): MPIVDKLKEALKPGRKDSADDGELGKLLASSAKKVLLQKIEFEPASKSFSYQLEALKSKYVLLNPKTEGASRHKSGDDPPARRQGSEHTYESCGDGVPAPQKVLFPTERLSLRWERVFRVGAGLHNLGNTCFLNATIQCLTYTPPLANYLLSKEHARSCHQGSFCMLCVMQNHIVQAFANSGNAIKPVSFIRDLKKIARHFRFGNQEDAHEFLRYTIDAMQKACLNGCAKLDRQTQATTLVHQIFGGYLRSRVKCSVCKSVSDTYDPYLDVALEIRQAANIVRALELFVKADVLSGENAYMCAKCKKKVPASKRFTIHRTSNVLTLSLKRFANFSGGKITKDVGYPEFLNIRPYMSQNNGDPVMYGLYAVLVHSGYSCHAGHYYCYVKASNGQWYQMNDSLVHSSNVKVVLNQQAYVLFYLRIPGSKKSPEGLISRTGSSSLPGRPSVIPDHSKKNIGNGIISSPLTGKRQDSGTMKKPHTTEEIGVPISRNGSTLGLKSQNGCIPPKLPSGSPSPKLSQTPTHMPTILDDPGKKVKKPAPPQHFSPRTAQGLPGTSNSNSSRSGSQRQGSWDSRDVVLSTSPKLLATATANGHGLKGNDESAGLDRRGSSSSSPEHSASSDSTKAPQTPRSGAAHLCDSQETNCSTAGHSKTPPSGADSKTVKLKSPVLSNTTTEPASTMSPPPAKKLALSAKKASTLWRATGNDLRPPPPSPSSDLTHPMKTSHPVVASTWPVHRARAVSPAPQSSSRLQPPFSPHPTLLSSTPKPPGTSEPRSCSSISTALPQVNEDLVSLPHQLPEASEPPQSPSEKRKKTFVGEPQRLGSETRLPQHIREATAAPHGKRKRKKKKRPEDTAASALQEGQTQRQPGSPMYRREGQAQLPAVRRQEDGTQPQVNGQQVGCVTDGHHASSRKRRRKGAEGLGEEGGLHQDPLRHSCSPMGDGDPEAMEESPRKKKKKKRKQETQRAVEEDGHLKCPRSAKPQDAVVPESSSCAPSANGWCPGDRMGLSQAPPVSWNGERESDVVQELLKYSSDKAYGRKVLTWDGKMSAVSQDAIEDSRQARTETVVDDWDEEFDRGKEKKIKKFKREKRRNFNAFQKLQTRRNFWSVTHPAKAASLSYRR
Outline: as §1

[3] = molecular target: T2, USP38 (UniProt Q8NB14)
T2 sequence (whole entry): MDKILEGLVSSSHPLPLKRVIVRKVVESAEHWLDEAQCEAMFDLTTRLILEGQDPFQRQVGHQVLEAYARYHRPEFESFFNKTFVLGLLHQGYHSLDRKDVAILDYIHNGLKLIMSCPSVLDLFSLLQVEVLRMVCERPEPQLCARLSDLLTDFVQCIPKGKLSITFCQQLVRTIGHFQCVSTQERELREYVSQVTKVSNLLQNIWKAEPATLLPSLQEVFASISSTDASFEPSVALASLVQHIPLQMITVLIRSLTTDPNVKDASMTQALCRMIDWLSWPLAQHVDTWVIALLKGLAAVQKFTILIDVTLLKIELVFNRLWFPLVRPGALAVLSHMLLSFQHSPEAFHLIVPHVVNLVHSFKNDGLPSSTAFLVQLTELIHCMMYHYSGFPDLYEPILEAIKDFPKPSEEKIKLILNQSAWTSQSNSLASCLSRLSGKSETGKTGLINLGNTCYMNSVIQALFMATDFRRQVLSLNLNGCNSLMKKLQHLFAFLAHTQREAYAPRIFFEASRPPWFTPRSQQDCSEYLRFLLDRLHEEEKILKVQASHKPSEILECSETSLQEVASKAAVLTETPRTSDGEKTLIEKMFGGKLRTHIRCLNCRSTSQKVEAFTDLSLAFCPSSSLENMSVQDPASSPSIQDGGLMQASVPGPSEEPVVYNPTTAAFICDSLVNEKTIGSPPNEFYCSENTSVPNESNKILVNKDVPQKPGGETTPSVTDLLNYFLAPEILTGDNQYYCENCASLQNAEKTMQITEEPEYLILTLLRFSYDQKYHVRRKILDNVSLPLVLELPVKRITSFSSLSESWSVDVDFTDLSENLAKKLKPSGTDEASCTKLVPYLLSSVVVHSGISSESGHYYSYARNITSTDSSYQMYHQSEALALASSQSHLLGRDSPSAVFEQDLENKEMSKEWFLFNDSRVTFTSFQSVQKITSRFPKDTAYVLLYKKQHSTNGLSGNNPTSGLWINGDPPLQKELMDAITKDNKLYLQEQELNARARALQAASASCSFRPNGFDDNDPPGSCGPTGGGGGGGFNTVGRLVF
Outline: as §1

[4] = molecular target: T3, USP39 (UniProt Q53GS9)
T3 sequence (whole entry): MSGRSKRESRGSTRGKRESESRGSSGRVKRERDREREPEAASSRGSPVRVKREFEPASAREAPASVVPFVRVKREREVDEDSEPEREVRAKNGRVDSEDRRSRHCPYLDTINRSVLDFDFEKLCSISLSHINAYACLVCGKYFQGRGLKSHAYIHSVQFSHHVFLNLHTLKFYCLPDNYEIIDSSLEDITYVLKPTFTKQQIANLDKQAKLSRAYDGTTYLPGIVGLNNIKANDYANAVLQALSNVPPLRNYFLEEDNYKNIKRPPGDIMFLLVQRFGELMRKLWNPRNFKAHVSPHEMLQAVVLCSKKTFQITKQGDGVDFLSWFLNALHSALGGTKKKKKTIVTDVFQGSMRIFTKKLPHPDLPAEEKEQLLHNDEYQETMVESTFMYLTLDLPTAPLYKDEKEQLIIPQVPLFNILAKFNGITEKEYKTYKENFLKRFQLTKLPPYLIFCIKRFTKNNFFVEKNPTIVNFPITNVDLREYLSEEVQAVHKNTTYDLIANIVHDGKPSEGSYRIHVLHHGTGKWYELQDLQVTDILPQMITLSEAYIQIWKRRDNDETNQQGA
Outline: as §1

[5] = molecular target: T4, USP4 (UniProt Q13107)
T4 sequence (whole entry): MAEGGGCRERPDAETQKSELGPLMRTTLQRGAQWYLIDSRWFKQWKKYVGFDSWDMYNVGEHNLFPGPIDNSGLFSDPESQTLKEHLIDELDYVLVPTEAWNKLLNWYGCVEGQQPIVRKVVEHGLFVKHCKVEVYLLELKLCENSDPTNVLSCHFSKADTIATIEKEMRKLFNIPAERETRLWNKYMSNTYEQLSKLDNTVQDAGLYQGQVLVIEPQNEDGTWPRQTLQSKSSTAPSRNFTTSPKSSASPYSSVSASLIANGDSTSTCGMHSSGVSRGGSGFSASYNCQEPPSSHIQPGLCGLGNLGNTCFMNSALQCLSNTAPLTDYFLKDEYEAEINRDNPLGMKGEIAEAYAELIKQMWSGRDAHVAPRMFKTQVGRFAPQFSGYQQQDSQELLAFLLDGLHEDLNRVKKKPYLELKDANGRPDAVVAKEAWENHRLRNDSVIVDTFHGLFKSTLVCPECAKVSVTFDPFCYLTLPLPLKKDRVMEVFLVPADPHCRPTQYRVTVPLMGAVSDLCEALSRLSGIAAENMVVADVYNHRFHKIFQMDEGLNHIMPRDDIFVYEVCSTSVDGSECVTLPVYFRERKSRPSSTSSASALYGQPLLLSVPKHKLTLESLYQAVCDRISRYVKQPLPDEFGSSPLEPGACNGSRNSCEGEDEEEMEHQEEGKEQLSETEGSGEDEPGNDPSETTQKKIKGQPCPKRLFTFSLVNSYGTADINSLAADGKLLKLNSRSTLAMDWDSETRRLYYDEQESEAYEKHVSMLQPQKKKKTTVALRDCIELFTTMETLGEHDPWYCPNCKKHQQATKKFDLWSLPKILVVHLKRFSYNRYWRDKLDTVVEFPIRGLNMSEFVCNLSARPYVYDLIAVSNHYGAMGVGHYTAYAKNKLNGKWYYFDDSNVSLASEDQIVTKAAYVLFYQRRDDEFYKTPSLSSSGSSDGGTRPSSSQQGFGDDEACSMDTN
Outline: as §1

Measured: log2 ratio of Biotin-Ahx-Ub-VS probe labelling

Sequence of USP34 (Q70CQ2 whole entry, the tested form may be a part): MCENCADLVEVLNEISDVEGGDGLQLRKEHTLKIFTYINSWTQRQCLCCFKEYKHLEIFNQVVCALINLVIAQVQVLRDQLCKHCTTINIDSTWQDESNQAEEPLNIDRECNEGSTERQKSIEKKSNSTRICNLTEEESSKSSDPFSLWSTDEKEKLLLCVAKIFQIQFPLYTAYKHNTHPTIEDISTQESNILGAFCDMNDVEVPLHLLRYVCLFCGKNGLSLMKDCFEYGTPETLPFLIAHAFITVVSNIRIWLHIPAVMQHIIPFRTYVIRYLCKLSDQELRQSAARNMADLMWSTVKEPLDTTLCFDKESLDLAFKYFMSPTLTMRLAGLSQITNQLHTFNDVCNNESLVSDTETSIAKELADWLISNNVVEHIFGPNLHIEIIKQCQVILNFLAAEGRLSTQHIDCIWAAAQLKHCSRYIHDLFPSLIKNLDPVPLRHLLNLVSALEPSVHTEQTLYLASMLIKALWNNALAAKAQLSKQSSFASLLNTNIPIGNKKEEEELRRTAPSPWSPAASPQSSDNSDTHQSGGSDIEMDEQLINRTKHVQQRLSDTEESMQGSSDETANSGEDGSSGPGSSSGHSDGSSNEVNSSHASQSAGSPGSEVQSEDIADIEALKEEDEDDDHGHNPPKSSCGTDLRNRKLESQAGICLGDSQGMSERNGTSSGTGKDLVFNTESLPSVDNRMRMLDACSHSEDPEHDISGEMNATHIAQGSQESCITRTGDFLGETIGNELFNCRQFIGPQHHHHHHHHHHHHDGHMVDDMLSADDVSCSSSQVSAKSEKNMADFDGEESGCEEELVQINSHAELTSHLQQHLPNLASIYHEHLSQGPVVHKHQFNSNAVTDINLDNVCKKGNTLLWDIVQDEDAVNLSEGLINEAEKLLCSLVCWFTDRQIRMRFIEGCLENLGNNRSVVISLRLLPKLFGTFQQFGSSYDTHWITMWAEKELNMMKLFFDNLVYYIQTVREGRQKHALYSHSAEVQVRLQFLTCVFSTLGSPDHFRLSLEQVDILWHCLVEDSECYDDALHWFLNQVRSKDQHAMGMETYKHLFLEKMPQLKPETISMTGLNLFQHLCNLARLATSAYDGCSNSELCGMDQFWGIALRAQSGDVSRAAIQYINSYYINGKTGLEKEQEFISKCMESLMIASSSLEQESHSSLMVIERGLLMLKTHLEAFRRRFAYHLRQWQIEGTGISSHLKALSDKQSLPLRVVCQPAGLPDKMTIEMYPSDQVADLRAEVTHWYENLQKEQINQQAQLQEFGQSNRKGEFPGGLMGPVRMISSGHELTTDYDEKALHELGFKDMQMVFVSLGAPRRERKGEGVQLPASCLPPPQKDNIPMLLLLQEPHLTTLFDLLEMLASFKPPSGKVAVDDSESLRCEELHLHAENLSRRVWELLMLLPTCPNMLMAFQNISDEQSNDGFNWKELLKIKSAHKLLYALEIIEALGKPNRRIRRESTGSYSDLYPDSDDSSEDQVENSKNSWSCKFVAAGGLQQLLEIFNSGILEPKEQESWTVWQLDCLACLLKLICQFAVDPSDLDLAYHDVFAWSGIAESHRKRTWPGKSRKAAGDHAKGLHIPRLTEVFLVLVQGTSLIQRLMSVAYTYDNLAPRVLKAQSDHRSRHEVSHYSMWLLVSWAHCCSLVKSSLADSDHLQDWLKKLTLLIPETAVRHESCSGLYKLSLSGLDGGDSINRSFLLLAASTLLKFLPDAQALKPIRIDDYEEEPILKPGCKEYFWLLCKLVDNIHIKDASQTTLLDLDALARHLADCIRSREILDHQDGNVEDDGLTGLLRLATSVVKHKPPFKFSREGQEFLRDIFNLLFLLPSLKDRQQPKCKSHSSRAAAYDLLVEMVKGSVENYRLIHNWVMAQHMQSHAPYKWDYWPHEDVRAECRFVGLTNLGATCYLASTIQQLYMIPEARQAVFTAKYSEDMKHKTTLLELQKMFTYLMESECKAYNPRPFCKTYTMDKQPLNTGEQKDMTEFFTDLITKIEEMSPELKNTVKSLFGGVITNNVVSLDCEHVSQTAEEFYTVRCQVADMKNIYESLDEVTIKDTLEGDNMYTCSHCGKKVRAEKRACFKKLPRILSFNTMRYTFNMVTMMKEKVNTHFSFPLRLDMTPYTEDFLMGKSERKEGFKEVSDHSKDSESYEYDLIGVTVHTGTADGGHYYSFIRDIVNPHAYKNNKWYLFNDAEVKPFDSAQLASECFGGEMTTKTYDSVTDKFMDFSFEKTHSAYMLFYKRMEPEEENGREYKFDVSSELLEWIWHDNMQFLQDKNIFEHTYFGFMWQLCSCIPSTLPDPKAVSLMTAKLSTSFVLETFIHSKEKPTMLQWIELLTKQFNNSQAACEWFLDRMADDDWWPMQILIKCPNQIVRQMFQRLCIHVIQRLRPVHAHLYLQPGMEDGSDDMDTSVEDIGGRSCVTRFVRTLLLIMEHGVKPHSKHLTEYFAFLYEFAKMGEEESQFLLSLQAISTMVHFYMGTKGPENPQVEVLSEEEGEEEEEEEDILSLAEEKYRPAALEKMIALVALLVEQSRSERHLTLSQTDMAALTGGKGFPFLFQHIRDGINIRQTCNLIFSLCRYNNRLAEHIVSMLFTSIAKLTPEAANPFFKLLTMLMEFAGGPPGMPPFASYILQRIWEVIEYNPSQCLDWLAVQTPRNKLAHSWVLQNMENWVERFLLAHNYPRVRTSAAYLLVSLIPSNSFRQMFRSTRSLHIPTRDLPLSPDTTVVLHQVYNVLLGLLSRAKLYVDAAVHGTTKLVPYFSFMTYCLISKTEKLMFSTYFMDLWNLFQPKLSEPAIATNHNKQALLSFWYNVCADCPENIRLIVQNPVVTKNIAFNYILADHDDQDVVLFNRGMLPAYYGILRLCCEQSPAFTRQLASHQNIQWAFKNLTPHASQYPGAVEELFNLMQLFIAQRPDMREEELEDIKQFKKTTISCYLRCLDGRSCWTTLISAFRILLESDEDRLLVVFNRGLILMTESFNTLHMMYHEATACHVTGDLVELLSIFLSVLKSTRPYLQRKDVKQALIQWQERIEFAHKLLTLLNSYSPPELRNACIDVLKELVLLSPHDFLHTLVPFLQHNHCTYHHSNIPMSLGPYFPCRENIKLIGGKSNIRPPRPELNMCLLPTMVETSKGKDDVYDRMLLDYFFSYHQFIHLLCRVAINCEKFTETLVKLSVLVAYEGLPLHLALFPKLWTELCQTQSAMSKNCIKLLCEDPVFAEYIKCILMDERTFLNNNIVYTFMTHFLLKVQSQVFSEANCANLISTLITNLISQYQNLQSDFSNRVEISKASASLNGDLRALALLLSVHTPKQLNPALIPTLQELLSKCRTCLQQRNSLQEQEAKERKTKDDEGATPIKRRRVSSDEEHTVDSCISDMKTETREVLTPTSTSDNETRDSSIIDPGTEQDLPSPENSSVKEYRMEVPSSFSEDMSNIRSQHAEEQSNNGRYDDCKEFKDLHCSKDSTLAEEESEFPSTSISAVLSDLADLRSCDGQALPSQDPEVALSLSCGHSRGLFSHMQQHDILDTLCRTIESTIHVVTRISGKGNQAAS

CCN1C(=O)C2CN(C(=O)CCl)CCN2C1=O (stereo not given)
inactive: [1] 0.053 | [2] -0.271 | [3] -0.0595 | [4] -0.0577 | [5] 0.0781
